The inhibition is the change of the read-out against control, counted positive when it falls.

The test addresses Voltage-dependent N-type calcium channel subunit alpha-1B (Homo sapiens) (UniProt Q00975). Briefly: inhibitors of Mint1-CaV2.2 protein interaction, biochemical, HTRF (AID 2073). Particulars: at 20 µM, stronger effect = higher value. Background: In TR-FRET formats the signal depends on donor and acceptor labels being close together.

Among all 290,000 compounds or so, about 570 (0.2%) were called active. About 1% were inconclusive and are not listed. Rule as the data show it: active = inhibition mostly above about 51% (no sharp cut-off); inconclusive = no clear call, values can overlap the other calls; inactive = mostly below about 53%. The sample as a whole holds a higher share of actives than the screen did.

Voltage-dependent N-type calcium channel subunit alpha-1B (Homo sapiens), sequence (Q00975 whole entry, looked up): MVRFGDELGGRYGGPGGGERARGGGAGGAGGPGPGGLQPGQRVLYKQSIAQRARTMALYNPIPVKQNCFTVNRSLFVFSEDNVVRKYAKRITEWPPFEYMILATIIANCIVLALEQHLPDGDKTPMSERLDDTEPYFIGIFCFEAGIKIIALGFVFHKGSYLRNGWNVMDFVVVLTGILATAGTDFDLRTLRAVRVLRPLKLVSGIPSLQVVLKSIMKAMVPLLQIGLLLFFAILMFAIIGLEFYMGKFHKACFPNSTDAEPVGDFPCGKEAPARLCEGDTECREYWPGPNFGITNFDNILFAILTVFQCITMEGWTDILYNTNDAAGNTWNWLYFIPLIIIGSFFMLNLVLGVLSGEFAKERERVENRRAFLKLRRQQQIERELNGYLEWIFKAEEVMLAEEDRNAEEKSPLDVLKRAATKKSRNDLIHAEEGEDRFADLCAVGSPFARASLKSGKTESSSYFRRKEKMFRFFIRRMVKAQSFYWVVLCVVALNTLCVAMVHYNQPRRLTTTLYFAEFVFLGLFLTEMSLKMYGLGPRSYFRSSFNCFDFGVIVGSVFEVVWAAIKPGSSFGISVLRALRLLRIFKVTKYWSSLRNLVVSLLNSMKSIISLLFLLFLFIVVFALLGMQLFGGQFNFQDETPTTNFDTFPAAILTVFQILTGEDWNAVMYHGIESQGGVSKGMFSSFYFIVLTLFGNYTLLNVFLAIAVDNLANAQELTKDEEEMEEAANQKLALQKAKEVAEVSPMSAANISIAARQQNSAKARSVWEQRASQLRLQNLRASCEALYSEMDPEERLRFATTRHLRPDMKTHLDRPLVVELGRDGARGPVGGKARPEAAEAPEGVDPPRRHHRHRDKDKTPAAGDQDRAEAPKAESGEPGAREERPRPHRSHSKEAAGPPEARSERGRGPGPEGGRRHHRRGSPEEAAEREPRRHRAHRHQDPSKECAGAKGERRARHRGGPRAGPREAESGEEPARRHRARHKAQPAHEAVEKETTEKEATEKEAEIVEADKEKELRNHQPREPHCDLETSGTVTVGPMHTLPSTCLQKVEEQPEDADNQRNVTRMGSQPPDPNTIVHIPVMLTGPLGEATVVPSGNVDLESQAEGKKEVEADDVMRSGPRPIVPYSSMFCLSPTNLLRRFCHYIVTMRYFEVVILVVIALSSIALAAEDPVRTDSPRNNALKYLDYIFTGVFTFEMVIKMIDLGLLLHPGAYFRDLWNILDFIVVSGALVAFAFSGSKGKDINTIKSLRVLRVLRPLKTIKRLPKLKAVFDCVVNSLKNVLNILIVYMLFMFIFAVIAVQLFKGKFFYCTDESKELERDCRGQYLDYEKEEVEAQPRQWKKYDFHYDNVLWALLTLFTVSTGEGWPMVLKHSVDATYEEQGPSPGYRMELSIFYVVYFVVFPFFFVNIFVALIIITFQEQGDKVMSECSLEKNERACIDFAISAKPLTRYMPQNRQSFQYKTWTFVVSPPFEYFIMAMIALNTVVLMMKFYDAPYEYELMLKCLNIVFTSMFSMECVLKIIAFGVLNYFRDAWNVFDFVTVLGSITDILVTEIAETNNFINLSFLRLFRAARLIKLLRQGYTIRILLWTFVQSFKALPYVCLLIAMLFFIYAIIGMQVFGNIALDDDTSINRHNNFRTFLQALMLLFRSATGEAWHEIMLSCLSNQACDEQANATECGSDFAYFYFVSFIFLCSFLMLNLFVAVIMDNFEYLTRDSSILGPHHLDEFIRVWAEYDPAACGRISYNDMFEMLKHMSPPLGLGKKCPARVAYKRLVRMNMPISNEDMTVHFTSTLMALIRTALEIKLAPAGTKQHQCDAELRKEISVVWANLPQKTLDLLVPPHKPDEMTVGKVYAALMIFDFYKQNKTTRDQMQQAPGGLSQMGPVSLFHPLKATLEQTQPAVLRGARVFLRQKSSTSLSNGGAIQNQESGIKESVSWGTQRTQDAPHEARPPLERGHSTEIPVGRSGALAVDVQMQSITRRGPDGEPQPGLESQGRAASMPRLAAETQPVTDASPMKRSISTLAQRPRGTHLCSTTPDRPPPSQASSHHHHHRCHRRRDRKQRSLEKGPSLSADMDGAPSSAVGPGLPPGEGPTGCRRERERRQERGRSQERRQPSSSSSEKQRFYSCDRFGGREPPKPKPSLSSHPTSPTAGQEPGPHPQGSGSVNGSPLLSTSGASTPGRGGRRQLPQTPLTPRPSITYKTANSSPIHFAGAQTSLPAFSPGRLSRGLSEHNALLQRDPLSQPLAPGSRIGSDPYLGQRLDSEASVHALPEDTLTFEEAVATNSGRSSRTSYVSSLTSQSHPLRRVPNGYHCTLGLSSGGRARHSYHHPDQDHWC

As for `O=c1c2c([N+](=O)[O-])cc([N+](=O)[O-])cc2sn1Cc1ccccc1`, the inhibition was 43.2% (inactive).

With `COCCn1c(C)cc(C(=O)COc2cccnc2[N+](=O)[O-])c1C`, the inhibition is -4% (inactive).

As for `COc1ccc(N=c2ssnc2Cl)cc1`, the inhibition is 27.4% (inactive).

Turning to `Cc1cc(C(=O)COC(=O)Cn2c(C(F)(F)F)nc3ccccc32)c(C)n1Cc1ccco1`, the inhibition is 1.6% (inactive).

Turning to `O=[N+]([O-])c1ccc(Nc2nc(NCCO)nc(N3CCCC3)n2)cc1`, the inhibition is 5.1% (inactive).

Regarding `CC(/C=N/NC(=O)c1cc(-c2ccncc2)nc2ccccc12)=C\c1ccco1`, the inhibition is 43.6% (inactive).

For the compound `CC(=O)CN1C(=O)NC(c2ccccc2)(c2ccccc2)C1=O`, the inhibition is 12.2% (inactive).

Take `CCCSCCCNC(=O)c1cc2c(s1)CS(=O)(=O)C2`: the inhibition is 2% (inactive).

Regarding `COc1ccc(NC(=O)CCC(=O)N(Cc2ccc(OC)c(OC)c2)c2nccs2)cc1`, the inhibition was 6% (inactive).

Consider `O=C(/C=C/c1ccc(Cl)cc1)N(Cc1ccccc1)c1ccccn1`, for which the inhibition was 22.8% (inactive).

For the compound `Cc1nc(C)c(C(=O)OCC(=O)N2CCN(c3ccccc3)CC2)s1`, the inhibition is -4.9% (inactive).

As to `COc1ccc2c(c1)CCc1cc(C(=O)N3CCN(c4ccc(N5CCOCC5)nn4)CC3)sc1-2`, the inhibition is 13.6% (inactive).

`CC1=CC(=O)c2ccccc2C1=O`: the inhibition is -11.2% (inactive).

Consider `COc1ccc(-n2nc(C(=O)NCC(=O)NCc3ccc(F)cc3)c3ccccc3c2=O)cc1`, for which the inhibition was 8.9% (inactive).

Turning to `CCOC(=O)C1=C(Cc2ccc(OC)cc2)C(=O)c2ccccc2C1=O`, the inhibition was 61.9% (active).

For the compound `Cc1ccc(N2C(=O)C3C4C=CC(CNC(=S)N5CCN(c6ccccc6)CC5)(O4)C3C2=O)cc1` (configuration not stated), the inhibition is 45.6% (inactive).

As to `COc1ccc(C2N(C(=O)c3ccccc3)CCN2C(=O)c2ccc(C)cc2)cc1` (configuration not stated), the inhibition was -6.5% (inactive).

On to `Cc1ccc(NC(=O)c2ccccc2)cc1`, for which the inhibition is -4.2% (inactive).

With `Cc1ccc(S(=O)(=O)N2CCN(S(=O)(=O)c3ccccc3)C2)cc1`, the inhibition was -0.6% (inactive).

For the compound `CCc1cc2c(=O)c(-c3nc4ccccc4[nH]3)coc2c(CN2CCCCC2)c1O`, the inhibition was 9.7% (inactive).

As for `CNC(=S)NNC(=O)Cc1ccc(OC)c(OC)c1`, the inhibition is -18.7% (inactive).

As for `COc1ccc(N2CCN(CCNC(=O)Nc3cccc(C)c3C)CC2)cc1`, the inhibition is 0.6% (inactive).

For the compound `COC(=O)C1C(O)=C(C=NC2CCCCC2)C(=O)CC1(C)C` (configuration not stated), the inhibition is 10.7% (inactive).

Regarding `Cc1ccc(C(=S)NCS(=O)(=O)c2ccc(C)cc2)cc1`, the inhibition is 28% (inactive).

As for `O=S(=O)(Nc1cc(Sc2cccc3cccnc23)c(O)c2ccccc12)c1ccccc1`, the inhibition was 69.2% (active).

Consider `CCn1c(SCc2ccc(C)cc2)nnc1-c1cnccn1`, for which the inhibition was 1.9% (inactive).

On to `CN1/C(=C/C(=O)C2CC2)C(C)(C)c2ccccc21`, for which the inhibition was 3.3% (inactive).

Regarding `CCOC(=O)/C=c1\s/c(=C\c2c(OCC)ccc3ccccc23)c(=O)n1CC(=O)NCC1CCCO1` (configuration not stated), the inhibition was 10.3% (inactive).

As to `Cc1ccc(NC(=O)CN2C(=O)S/C(=C/c3ccc(-c4cccc(C(=O)O)c4)o3)C2=O)cc1`, the inhibition was 62.3% (active).

Regarding `COc1cc(/C=N/NC(=O)c2ccncc2)ccc1OC(C)=O`, the inhibition is 11.8% (inactive).

As for `N=C1C(c2nc3ccccc3[nH]2)=C(O)CN1NC(=O)c1c[nH]c2ccccc12`, the inhibition is 2.4% (inactive).

`CC(C)c1ccc(/C=C2\SC(N3CCOCC3)=NC2=O)cc1`: the inhibition was -2.3% (inactive).

Regarding `CCc1ccc(Nc2n[n+](-c3ccccc3)c(-c3ccc(OC)c(Br)c3)s2)cc1`, the inhibition is 19.2% (inactive).

Turning to `CCN(C(=O)COC(=O)c1c(C)nn(-c2ccccc2)c1C)C1CCS(=O)(=O)C1` (configuration not stated), the inhibition was 6.4% (inactive).

Consider `CC(=O)Nc1nc2c(s1)CCc1ccccc1-2`, for which the inhibition was -3.5% (inactive).

In the case of `Cn1c(=O)c2c(-c3ccc(C(C)(C)C)cc3)n(CC3CCCO3)cc2n(C)c1=O` (configuration not stated), the inhibition is 8.1% (inactive).

Take `COc1ccccc1OCC(=O)N/N=C/C=C/c1ccc([N+](=O)[O-])o1`: the inhibition is 54.5% (active).

For the compound `CN1CCN(S(=O)(=O)c2cccc(C(=O)Oc3ccccc3Cl)c2)CC1`, the inhibition was 14.6% (inactive).

As for `c1coc(CN=C2NC(=NCc3ccco3)c3ccccc32)c1`, the inhibition was 18.7% (inactive).

With `COc1ccc(-c2nnc(SCC(=O)NC(=O)NCc3ccccc3)o2)cc1`, the inhibition was 55.3% (active).

With `Cc1ccc(C(=O)O)cc1-c1ccc(/C=C2\SC(=O)N(CC(=O)Nc3ccccc3)C2=O)o1`, the inhibition is 24% (inactive).

`Cc1cccc(C)c1N1C(=O)CC(N(O)c2ccccc2)C1=O` (configuration not stated): the inhibition was 4.8% (inactive).

`COc1cc(CNCCO)cc(Br)c1OCc1cccs1`: the inhibition is -3.4% (inactive).

For `Cc1ccc(N=C2NC(=O)/C(=C/C=C/c3ccco3)S2)cc1C`, the inhibition is 76% (active).

Consider `CC(=O)Nc1ccc(C(=O)/C=C/c2ccco2)cc1`, for which the inhibition was 30.9% (inactive).

In the case of `CCN(CC)S(=O)(=O)c1ccc(C(=O)Nc2ccc3c(c2)OCO3)cc1`, the inhibition was 9.9% (inactive).

Consider `N#Cc1c(N)n(Cc2ccccc2)c(=O)c2cc([N+](=O)[O-])ccc12`, for which the inhibition was 2% (inactive).

For `O=C(NCCO)c1cccc(Nc2nc(-c3ccccc3)c3cc(Cl)ccc3n2)c1`, the inhibition was 11.1% (inactive).

Take `CCOC(=O)c1ccc(N=NN(C)C)cc1`: the inhibition was -7% (inactive).

`CCOC(=O)c1ccc(N2C(=O)CC(C(=O)OC)=C2C)cc1`: the inhibition is 3.2% (inactive).

Consider `O=C1N=C(N2CCCC2C(=O)O)S/C1=C\c1ccco1` (configuration not stated), for which the inhibition was 95.1% (active).

As for `Cc1ccc(C(C)C)c(OCc2ccc(C(=O)N/N=C/c3ccc(O)c(O)c3)cc2)c1`, the inhibition was 20.5% (inactive).

As for `CCOC(=O)c1c(-c2ccccc2)oc2ccc(OC(C)=O)cc12`, the inhibition is 7.9% (inactive).

Turning to `CCOc1ccc(C(CCc2ccccc2)NC(=O)c2ccccc2F)cc1OCC` (configuration not stated), the inhibition was 5.7% (inactive).

Turning to `O=[N+]([O-])C(=c1ccc2c(c1)N1C3=C(CCCC3)CC3CCCCC31N=2)[N+](=O)[O-]` (configuration not stated), the inhibition is 51.6% (active). Also, the inhibition (measured here: average of repeat tests) was determined as 92.8%.

With `N#C/C(=C/c1ccc(N2CCOCC2)o1)c1ccc(Br)cc1`, the inhibition was 39.6% (inactive).

On to `Nc1ccccc1N=c1ssnc1Cl`, for which the inhibition was 4.1% (inactive).

For the compound `O=C(COC(=O)c1cccs1)NCc1ccco1`, the inhibition was -0.7% (inactive).

For `C=C1CCC[C@]2(C)C[C@H]3OC(=O)C(CN(Cc4ccc(OC)c(OC)c4)CC(C)O)[C@H]3CC12` (some centres not stated), the inhibition was 6.9% (inactive).

With `Nc1c(C(=O)N/N=C/c2cccnc2)oc2nc(-c3ccco3)cc(-c3ccco3)c12`, the inhibition was 44.8% (inactive).

With `Cn1c(N)c(C(=O)COC(=O)c2cc(-c3ccco3)nc3ccccc23)c(=O)n(Cc2ccccc2)c1=O`, the inhibition is 58.1% (active).

The values above are taken from PubChem BioAssay AID2073 (Sanford-Burnham Center for Chemical Genomics, 2009).
